# Source: PubChem BioAssay AID588689 (Southern Research Specialized Biocontainment Screening …, 2011)
# Among all 340,000 compounds or so, about 1,000 (0.29%) were called active. Rule as the data show it: inconclusive = inhibition above about 29% without an active follow-up result; inactive = below that. Only a sample is shown. Measured potencies and affinities stand elsewhere.
# Biological target: Genome polyprotein (Dengue virus type 2 (strain 16681-PDK53)) (UniProt P29991)
# Assay: flavivirus cap methylation enzyme inhibition – biochemical, confirmation dose response, primary screen (AID 588689)
# Settings: Dengue-2 NS5 methyltransferase capping enzyme assay, at 25 µM, stronger effect = higher value
# [1] = measured here: pilot screen replicate inhibition
# Genome polyprotein (Dengue virus type 2 (strain 16681-PDK53)), sequence (P29991 whole entry, looked up): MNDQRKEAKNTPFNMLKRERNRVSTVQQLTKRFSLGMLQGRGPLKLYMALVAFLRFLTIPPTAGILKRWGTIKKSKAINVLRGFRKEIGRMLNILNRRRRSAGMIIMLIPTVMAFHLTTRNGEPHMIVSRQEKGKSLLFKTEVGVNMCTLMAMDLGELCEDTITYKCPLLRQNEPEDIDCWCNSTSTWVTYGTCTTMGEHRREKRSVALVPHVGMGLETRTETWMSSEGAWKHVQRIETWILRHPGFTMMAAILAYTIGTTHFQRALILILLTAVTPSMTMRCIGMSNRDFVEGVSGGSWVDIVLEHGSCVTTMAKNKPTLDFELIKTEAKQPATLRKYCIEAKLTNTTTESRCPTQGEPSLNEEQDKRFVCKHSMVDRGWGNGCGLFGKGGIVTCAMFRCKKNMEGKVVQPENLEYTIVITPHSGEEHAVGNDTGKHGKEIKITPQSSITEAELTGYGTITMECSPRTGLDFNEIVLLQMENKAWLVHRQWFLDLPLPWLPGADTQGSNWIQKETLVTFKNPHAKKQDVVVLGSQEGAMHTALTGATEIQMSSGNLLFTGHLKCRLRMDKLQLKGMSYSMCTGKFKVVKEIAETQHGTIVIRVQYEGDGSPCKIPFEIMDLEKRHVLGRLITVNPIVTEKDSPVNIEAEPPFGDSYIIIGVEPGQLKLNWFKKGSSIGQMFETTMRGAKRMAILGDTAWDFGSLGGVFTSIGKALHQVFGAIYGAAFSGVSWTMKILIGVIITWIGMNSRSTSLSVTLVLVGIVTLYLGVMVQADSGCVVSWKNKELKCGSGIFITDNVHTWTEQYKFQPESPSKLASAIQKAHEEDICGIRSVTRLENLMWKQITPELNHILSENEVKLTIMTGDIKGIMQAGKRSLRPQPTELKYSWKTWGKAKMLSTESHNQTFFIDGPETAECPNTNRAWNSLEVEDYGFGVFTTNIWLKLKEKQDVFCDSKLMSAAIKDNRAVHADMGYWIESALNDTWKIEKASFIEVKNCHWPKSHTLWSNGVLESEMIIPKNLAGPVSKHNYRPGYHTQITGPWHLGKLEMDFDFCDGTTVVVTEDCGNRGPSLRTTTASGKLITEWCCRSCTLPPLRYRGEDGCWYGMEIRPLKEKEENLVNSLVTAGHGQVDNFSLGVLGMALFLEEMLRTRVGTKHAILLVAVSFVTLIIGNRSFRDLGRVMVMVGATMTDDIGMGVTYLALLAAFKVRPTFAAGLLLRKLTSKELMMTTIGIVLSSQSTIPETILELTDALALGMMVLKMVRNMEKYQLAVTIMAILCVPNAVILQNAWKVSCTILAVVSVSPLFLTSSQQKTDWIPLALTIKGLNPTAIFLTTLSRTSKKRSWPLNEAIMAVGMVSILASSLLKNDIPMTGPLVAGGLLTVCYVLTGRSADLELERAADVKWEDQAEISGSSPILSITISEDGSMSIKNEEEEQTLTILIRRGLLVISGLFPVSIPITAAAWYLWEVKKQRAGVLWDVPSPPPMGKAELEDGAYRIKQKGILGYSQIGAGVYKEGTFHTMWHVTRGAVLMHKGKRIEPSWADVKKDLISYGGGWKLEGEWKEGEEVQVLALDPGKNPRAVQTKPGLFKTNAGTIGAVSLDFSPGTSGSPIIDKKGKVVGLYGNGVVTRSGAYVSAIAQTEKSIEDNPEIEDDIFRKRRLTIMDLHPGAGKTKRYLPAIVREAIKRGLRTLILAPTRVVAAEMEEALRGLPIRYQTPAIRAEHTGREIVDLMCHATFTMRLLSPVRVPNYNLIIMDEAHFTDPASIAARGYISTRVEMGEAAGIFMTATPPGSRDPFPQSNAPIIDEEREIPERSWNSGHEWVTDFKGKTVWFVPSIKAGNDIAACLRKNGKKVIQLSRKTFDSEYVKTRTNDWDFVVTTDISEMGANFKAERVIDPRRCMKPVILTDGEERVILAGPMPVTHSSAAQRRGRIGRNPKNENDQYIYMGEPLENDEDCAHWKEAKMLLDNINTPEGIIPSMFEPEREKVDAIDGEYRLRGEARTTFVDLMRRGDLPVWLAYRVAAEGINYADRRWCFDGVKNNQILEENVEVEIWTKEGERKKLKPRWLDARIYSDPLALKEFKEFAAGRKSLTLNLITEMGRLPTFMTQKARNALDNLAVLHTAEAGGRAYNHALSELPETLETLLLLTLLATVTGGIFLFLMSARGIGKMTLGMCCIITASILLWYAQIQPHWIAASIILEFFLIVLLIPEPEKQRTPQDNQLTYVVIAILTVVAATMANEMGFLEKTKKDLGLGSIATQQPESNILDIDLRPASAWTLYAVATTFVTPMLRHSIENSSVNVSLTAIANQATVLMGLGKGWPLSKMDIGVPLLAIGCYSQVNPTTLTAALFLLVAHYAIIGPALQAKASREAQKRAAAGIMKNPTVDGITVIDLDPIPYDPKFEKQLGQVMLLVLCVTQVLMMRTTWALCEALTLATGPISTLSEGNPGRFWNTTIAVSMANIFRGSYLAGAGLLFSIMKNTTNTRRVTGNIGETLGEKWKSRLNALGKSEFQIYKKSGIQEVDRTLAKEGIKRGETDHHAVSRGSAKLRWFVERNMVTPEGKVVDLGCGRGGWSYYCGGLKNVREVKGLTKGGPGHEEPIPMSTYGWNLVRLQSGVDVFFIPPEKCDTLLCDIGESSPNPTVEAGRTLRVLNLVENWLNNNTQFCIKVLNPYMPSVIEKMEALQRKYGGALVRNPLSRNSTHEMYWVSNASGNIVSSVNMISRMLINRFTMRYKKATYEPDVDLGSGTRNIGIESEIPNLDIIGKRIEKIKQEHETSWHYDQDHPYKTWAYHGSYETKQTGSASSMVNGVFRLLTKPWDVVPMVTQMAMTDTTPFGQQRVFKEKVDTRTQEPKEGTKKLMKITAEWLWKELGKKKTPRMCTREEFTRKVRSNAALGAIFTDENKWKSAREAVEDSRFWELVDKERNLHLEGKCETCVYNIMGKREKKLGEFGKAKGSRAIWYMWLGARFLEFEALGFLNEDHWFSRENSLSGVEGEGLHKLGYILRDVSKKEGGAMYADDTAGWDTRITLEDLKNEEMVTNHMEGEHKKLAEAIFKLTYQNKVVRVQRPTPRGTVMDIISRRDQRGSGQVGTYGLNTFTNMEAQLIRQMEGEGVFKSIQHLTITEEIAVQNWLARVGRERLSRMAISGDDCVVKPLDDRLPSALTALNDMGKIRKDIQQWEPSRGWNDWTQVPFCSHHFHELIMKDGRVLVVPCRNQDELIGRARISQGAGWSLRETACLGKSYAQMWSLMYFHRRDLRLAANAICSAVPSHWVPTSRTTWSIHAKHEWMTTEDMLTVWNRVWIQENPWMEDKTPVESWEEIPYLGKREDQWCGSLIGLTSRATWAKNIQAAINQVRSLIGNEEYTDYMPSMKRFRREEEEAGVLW
Compound,inhibition,inhibition [1] [%]
COc1ccc(-c2ccc(=O)n(Cc3ccccc3)n2)cc1,-0.78% (inactive),
C=CCn1c(CC(C)(C)C)nc2ccccc21,-5.1% (inactive),
Cc1ccc(S(=O)(=O)N2CCCN(C(=O)c3ccc(-n4nccc4C)cc3)CC2)cc1,-5.13% (inactive),
CCOC(=O)C1CCCN(C(=O)/C(=C/c2ccco2)NC(=O)c2ccccc2)C1 (configuration not stated),-14.3% (inactive),
CC[n+]1c(/C=C(\C)OC)sc2ccccc21,2.92% (inactive),
O=C(COC(=O)/C=C/c1ccccc1Cl)NC(=O)NC1CCCC1,-7.24% (inactive),
COCCNC(=O)CN1C(=O)CSc2ccc(S(=O)(=O)N3CCOCC3)cc21,0.89% (inactive),
COc1ccc(C(=O)N2CCN(c3ccc(NC(=O)c4ccco4)cc3)CC2)cc1,0% (inactive),
CC1(C)CC(=O)c2c(O)cc(O)cc2O1,-4.17% (inactive),
COc1cc(O)c2c(c1)OC(C)(C)CC2=O,-2.94% (inactive),
N#CCCN(C(=O)COC(=O)CNS(=O)(=O)c1ccc2ccccc2c1)c1ccccc1,1.1% (inactive),
N#CCc1ccc(NC(=O)Cn2c(=O)oc3ccccc32)cc1,-3.26% (inactive),-4.87
COc1ccc(S(=O)(=O)N2CCCC2)c(Cl)c1Cl,-8.19% (inactive),
N#Cc1c(NC(=O)C2CC=CCC2C(=O)O)sc2c1CCCCCC2 (configuration not stated),5.78% (inactive),
CCC1CCc2c(sc(NC(=O)C3CC=CCC3C(=O)O)c2C#N)C1 (configuration not stated),27.5% (inactive),
CC1CCc2c(sc(NC(=O)c3ccccc3C(=O)O)c2C#N)C1 (configuration not stated),-0.74% (inactive),
COc1ccc(-c2cc(C(=O)Nc3sc4c(c3C#N)CCCC4)c3ccccc3n2)cc1OC,-4.06% (inactive),
COc1ccc(OC)c(-c2cc(C(=O)Nc3sc4c(c3C#N)CCC(C)C4)c3ccccc3n2)c1 (configuration not stated),-5.61% (inactive),
CCC(C)(C)C1CCc2c(sc(NC(=O)c3ccoc3C)c2C(N)=O)C1 (configuration not stated),-3.22% (inactive),
CCOc1ccc(-c2cccc(NC(=O)COc3ccc(Cl)cc3)c2)nn1,-5.43% (inactive),
COc1ccc(/C=C/C(=O)c2cc(Br)ccc2O)cc1OC,0.78% (inactive),
Cc1cccc(-n2nnnc2SCC(=O)Nc2cccc(S(N)(=O)=O)c2)c1,0% (inactive),
Cc1ccc(NC(=S)NCC2CCCO2)cc1 (configuration not stated),-18% (inactive),
C[C@H](CO)N1C[C@H](C)[C@@H](CN(C)Cc2ccc(C(=O)O)cc2)Oc2c(NS(=O)(=O)c3cccs3)cccc2C1=O,2.31% (inactive),-3.33

Compound,inhibition,inhibition [1] [%]
CC1(C)CC(=O)C(C#N)=C(NCCCO)C1,-3.49% (inactive),
CC(C)=NNC1=NC(C)(C)Cc2ccccc21,3.83% (inactive),
O=C1Nc2ccccc2/C1=C/c1ccccc1Cl,-2.65% (inactive),
O=C1NC(=S)NC(=O)C1=Cc1ccccc1C(=O)O,1.94% (inactive),
O=Cc1c(Cl)cccc1Cl,0% (inactive),
O=C1NC(=O)/C(=C/c2ccccc2Cl)N1,-5.96% (inactive),
C=CCOC(=O)C(=O)/C=C/c1csc2ccccc12,23.7% (inactive),
O=C1NC(=S)NC1=Cc1ccc(Cl)cc1Cl,-0.78% (inactive),
C/C=C/C=C\C(=O)Nc1cccc(C2=NOC3(C2)C[C@H](C(N)=O)N(C(=O)/C=C/C)C3)c1 (some centres not stated),-9.17% (inactive),
CCOC(=O)c1c(S(=O)(=O)N(C)C2CCCCC2)c(C)n(C)c1C,-7.99% (inactive),
CC(C)(CNC(=O)c1cc(Cl)c(O)c(Cl)c1)N1CCCCC1,3.57% (inactive),
Cc1ccc(C(=O)Oc2ccc(/C=C3\C(=N)N4N=C(N5CCOCC5)SC4=NC3=O)cc2)cc1,9.04% (inactive),
CCC1=NN2C(=N)/C(=C\c3ccc(OCCOc4ccc(NC(C)=O)cc4)c(OC)c3)C(=O)N=C2S1,4.57% (inactive),
CCC1=NN2C(=N)/C(=C/c3ccc(OS(=O)(=O)c4ccccc4)c(OC)c3)C(=O)N=C2S1,4.04% (inactive),
N=C1/C(=C\c2ccc(OC(=O)c3ccccc3Cl)cc2)C(=O)N=C2SC(N3CCOCC3)=NN12,34.8% (inactive),
N=C1/C(=C\c2ccc(OC(=O)c3ccccc3)cc2)C(=O)N=C2SC(N3CCOCC3)=NN12,3.46% (inactive),
N=C1/C(=C\c2ccc(OC(=O)c3ccc(F)cc3)cc2)C(=O)N=C2SC(N3CCCC3)=NN12,-2.77% (inactive),
COCCN(CCOC)S(=O)(=O)c1ccc(C(=O)NCCCN2CCOCC2)cc1,-2.15% (inactive),
O=C(c1ccco1)N1CCN(C(=S)Nc2ccccc2Cl)CC1,1.93% (inactive),
Cc1cc2n(n1)C(c1ccsc1)Nc1ccccc1-2 (configuration not stated),-9.35% (inactive),
C/C(=C\COc1cc(=O)[nH]c2ccccc12)CCC(O)C(C)(C)O (configuration not stated),-11.2% (inactive),
Cc1nc2ccccc2n1CC(=O)NC(C)C1CC2CCC1C2 (configuration not stated),-6.66% (inactive),
C=CCn1c(SCc2ccc(F)cc2)nc2c1c(=O)[nH]c(=O)n2C,-3.48% (inactive),
Cc1nn(CC(=O)Nc2cccnc2)c(C)c1[N+](=O)[O-],-9.49% (inactive),

Compound,inhibition,inhibition [1] [%]
C/C(=N/NC(=O)Cc1ccccc1)c1ccc(C)s1,5.19% (inactive),
O=C1ON=C(c2ccccc2)/C1=C/c1ccccc1,27% (inactive),8.25
O=C1ON=C(c2ccccc2)/C1=C/c1ccc(O)c(O)c1,28.7% (inactive),
Cc1ccc(C2=NOC(=O)/C2=C\c2ccccc2)cc1,27.9% (inactive),
O=C1ON=C(c2ccccc2)/C1=C/c1ccc(O)cc1,42% (inactive),20.8
O=c1[nH]c2cc(Cl)cc(Cl)c2[nH]c1=O,-3.92% (inactive),
CSc1nc(N(C)C)nc(N(C#N)CCOC(C)=O)n1,0.74% (inactive),
COc1ccc(NS(=O)(=O)c2cc(NC(=O)[C@@H](NC(=O)c3ccccc3)C(C)C)ccc2C)cc1,-3.89% (inactive),
O=C(O)CCc1c(C(=O)O)[nH]c2ccccc12,-0.56% (inactive),
O=C(O)c1[nH]c2ccccc2c1-c1ccccc1,-4.76% (inactive),
CC(=O)Nc1c(C(=O)O)[nH]c2ccccc12,-4.8% (inactive),
COc1cc(C(NC(C)=O)NC(C)=O)ccc1OCc1ccccc1,-12.5% (inactive),
COc1ccc(CN=Cc2c(C(=O)O)[nH]c3ccccc23)cc1,-3.12% (inactive),
COc1cc(CC(=O)O)ccc1OCc1ccccc1,-5.48% (inactive),
C=CCOc1ccc(C(c2c(C)n(C)n(-c3ccccc3)c2=O)c2c(C)n(C)n(-c3ccccc3)c2=O)cc1,-3.27% (inactive),
Cc1[nH]c2ccccc2c1SCC(=O)O,-8.76% (inactive),
COc1ccc2sc(N(CCCN(C)C)C(=O)c3ccc(C(=O)c4ccccc4)cc3)nc2c1,0% (inactive),
CN(Cc1ccccc1F)C(=O)C1CCCN(C(=O)c2ccc(Cl)cc2)C1 (configuration not stated),3.62% (inactive),
COc1ccc(NS(=O)(=O)c2ccc3c(c2)N(C(C)=O)CCS3)cc1,-7.87% (inactive),
CCOc1nc(C)ccc1-c1noc(C)n1,0% (inactive),
COCc1c(Br)c(C)nc(OCC(=O)O)c1C#N,0.8% (inactive),
CCCCN(C(=O)CCC(=O)Nc1cc(C)on1)C(C(=O)NC1CCCC1)c1ccc(F)cc1 (configuration not stated),-14.2% (inactive),
N#Cc1cc2c(nc1SCc1cccc(Cl)c1)CCCCC2,4.4% (inactive),
Cc1ccc(C(=O)OCC(=O)N2CCC(C)CC2)cc1S(=O)(=O)N1CCCCC1,-4.55% (inactive),

Compound,inhibition,inhibition [1] [%]
CCCCSC1=N/C(=C/c2ccsc2)C(=O)N1c1ccccc1,-1.97% (inactive),
Fc1cccc(COc2ccccc2C(=S)N2CCCC2)c1,-5.22% (inactive),
CCS(=O)(=O)Nc1c(C(=O)O)[nH]c2ccccc12,-0.33% (inactive),
Cc1[nH]c2ccccc2c1C(C[N+](=O)[O-])c1cccc(O)c1 (configuration not stated),-3.77% (inactive),
C#CCOCCOCCOCCNc1nc(N2CCN(C(=O)[C@H](CO)n3cc([C@@H](N)C(C)C)nn3)CC2)nc(N2CCN(C(=O)[C@H](CCCCN)n3cc([C@@H](N)[C@H](C)CC)nn3)CC2)n1,0% (inactive),
Cc1ccc(/C=N/NC(=O)c2ccncc2)cc1,-7.15% (inactive),
Cc1ccsc1/C=N/NC(=O)c1ccncc1,-0.74% (inactive),
Cn1c(=O)c(/C(N)=N/OC(=O)c2ccccc2)cn(-c2ccccc2)c1=O,0% (inactive),
Cc1nc2nc(C)c(NS(=O)(=O)c3ccc(C4CCCCC4)cc3)c(=O)n2[nH]1,-5.01% (inactive),
CCc1nc2nc(C)c(NS(=O)(=O)c3ccc(C4CCCCC4)cc3)c(=O)n2[nH]1,7.51% (inactive),
Cc1cc(Br)ccc1NC(=O)c1ccc(-n2cncn2)c([N+](=O)[O-])c1,5.79% (inactive),
O=C(CCCCCNc1nc(=S)[nH]c2ccccc12)NCCC1=CCCCC1,-4.45% (inactive),
CCCCn1c(N)c(N(CC(C)C)C(=O)C2CCCO2)c(=O)[nH]c1=O (configuration not stated),-0.74% (inactive),
COc1cc2c(cc1OC)C1c3ccc(OC)c(OC)c3OCC1(O)C2 (configuration not stated),3.23% (inactive),
CCOc1ccc(NC(=O)CN(C)C(=O)c2ccncc2)cc1OCC,4.54% (inactive),
O=C(CCOc1ccccc1)N1CCCC(Nc2ccccc2)C1 (configuration not stated),-3.45% (inactive),
COc1cccc(CNC(=O)[C@H](C)NC(=O)C2CCN(S(=O)(=O)c3ccccc3)CC2)c1,-6.35% (inactive),
CC12CCC(=O)N1C(C(=O)Nc1nccs1)CS2 (configuration not stated),-5.93% (inactive),
O=C(O)CSc1nc(-c2ccccc2)nc2c1oc1ccccc12,5.73% (inactive),
Cc1nc(SCC(=O)O)c2oc3ccccc3c2n1,-1.65% (inactive),
CC(C)(C)c1ccc(C(=O)Nc2c3c(nn2C(C)(C)C)CS(=O)(=O)C3)cc1,-9.75% (inactive),
